Laboratory results published in PubChem BioAssay (EPA / NIEHS).
Inconclusive results are not listed. The source made the active and inactive calls. Rule for the calls, unless noted: active = hit-call score of the fitted dose curve at least 0.9, where 1 is the maximum; inactive = score below 0.9.

Key:
[1] = biological target: Oxysterols receptor LXR-alpha (Homo sapiens) (UniProt Q13133); experiment: ATG_LXRa_TRANS: Attagene TRANS-FACTORIAL HepG2 Assay for human Liver X Receptor alpha (LXRa) (AID 2282980; active = hit-call score of the fitted dose curve at least 0.9, where 1 is the maximum); conditions: HepG2 Attagene TRANS reporter, LXRa transactivation
Oxysterols receptor LXR-alpha (Homo sapiens), sequence (Q13133 whole entry, looked up, the tested form may be a part): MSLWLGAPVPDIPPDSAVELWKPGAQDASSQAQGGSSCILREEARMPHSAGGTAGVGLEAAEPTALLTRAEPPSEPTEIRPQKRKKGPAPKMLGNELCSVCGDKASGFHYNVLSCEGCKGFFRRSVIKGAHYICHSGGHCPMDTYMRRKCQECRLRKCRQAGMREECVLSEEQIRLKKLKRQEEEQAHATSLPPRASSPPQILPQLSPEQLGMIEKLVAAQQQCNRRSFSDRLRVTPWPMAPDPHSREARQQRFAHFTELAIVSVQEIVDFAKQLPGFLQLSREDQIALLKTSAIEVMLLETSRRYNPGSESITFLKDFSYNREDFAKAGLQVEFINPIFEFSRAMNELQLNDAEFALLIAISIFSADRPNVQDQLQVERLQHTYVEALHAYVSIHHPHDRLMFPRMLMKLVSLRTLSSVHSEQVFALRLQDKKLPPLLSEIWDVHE
How it was run: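 Read-out: reporter transcript levels by RT-PCR plus capillary electrophoresis, fluorescence intensity. Transiently transfected HepG2, exogenous NR-GAL4 chimera, GAL4-UAS reporters; 24 h compound exposure. Activity = increase over DMSO negative control.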

[2] = ATG_M_32_TRANS: Attagene TRANS-FACTORIAL HepG2 Assay for M32 Transcription Factor (Internal Marker) (AID 2282984; active = hit-call score of the fitted dose curve at least 0.9, where 1 is the maximum); conditions: HepG2 Attagene TRANS M32 internal marker reporter
How it was run: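 Internal background reporter in transfected HepG2: after 24 h chemical exposure, RNA reverse-transcribed, reporter cDNA amplified, fluorescently labelled and HpaI-cut, then sized by capillary electrophoresis. Gain of signal fitted against DMSO control.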

[3] = biological target: Nuclear receptor subfamily 4 group A member 2 (Homo sapiens) (UniProt P43354); experiment: ATG_NURR1_TRANS: Attagene TRANS-FACTORIAL HepG2 Assay for human Nuclear Receptor Related Protein 1 (NURR1) (AID 2282985; active = hit-call score of the fitted dose curve at least 0.9, where 1 is the maximum); conditions: HepG2 Attagene TRANS reporter, mRNA readout
Nuclear receptor subfamily 4 group A member 2 (Homo sapiens), sequence (P43354 whole entry, looked up, the tested form may be a part): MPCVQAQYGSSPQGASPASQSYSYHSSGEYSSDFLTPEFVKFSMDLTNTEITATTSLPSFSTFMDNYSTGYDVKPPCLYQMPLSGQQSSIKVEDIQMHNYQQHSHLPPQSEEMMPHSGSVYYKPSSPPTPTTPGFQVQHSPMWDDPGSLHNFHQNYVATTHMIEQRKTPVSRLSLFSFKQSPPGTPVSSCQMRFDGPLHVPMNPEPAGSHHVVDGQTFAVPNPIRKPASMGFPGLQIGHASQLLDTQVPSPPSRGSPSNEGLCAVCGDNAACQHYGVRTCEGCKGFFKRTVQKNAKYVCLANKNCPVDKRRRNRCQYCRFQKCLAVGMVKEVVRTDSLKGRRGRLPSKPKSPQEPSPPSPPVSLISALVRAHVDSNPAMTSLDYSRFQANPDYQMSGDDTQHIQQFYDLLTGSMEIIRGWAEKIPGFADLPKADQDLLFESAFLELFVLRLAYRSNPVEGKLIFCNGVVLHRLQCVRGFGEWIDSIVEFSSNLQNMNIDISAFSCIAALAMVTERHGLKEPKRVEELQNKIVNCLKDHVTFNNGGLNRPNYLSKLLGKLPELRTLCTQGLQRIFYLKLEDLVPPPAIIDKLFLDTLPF
How it was run: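 Reporter transcript induction, measured by RT-PCR with fluorescent labelling, HpaI digestion and capillary electrophoresis, after 24 hr dosing of human HepG2 cells transiently expressing an exogenous NR-Gal4 fusion with GAL4-UAS-driven reporters; DMSO as baseline.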

[4] = biological target: Nuclear respiratory factor 1 (Homo sapiens) (UniProt Q16656); experiment: ATG_NRF1_CIS: Attagene CIS-FACTORIAL HepG2 Assay for human Nuclear Respiratory Factor 1 (NRF1) Orphan Gene (AID 2282987); conditions: HepG2 NRF1 cis-element reporter, Attagene multiplex; actives raise or lower the signal
Nuclear respiratory factor 1 (Homo sapiens), sequence (Q16656 whole entry, looked up): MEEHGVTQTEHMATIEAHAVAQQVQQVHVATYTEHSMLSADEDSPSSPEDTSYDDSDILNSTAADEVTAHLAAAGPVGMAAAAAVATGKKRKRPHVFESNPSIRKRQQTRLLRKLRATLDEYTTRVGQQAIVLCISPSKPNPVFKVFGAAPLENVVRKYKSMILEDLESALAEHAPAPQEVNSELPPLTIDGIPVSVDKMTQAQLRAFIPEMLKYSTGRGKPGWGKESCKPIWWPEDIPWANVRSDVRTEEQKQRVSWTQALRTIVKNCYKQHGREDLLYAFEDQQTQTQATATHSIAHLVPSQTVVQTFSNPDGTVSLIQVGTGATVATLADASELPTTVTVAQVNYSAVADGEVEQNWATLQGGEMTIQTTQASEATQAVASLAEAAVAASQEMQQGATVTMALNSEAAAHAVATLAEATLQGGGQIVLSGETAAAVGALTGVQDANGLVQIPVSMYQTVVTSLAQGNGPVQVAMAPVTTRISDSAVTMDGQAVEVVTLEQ
How it was run: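 Multiplexed cis-reporter assay, HepG2 cells, 24 h treatment. Total RNA → oligo(dT) RT → PCR with reporter-specific primers → 6-FAM primer extension → HpaI cut → CE. Bidirectional fit vs DMSO.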

[5] = ATG_NFI_CIS: Attagene CIS-FACTORIAL HepG2 Assay for human Nuclear Factor I (NFI) (AID 2282989); conditions: HepG2 cis-regulatory reporter, NFI response element transcription; actives raise or lower the signal
How it was run: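 Read-out: reporter mRNA via RT-PCR plus capillary electrophoresis with fluorescence detection. Transiently transfected HepG2 (endogenous TF activity on cis promoters), 24 h compound exposure; gain or loss of signal fitted against DMSO.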

[6] = biological target: Myc proto-oncogene protein (Homo sapiens) (UniProt P01106); experiment: ATG_Myc_CIS: Attagene CIS-FACTORIAL HepG2 Assay for human Myelocytomatosis (Myc) Proto-Oncogene Transcription Factor (AID 2282990); conditions: HepG2, Attagene cis-reporter transcription factor activity; actives raise or lower the signal
Myc proto-oncogene protein (Homo sapiens), sequence (P01106 whole entry, looked up, the tested form may be a part): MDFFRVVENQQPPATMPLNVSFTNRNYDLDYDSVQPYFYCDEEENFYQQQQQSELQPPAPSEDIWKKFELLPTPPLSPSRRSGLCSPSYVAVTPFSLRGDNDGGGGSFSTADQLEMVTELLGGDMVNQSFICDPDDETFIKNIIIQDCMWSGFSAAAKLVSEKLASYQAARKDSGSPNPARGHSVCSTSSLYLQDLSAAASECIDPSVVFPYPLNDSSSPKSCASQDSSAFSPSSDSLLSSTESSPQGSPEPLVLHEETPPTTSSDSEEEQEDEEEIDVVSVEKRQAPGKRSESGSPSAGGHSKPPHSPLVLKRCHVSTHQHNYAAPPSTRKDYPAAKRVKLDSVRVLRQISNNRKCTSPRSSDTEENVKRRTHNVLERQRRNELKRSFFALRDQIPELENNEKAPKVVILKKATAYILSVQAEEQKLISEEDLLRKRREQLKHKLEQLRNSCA
How it was run: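 After 24 h chemical treatment of HepG2 cells carrying multiplexed cis-regulated reporter constructs, reporter transcripts quantified by RT-PCR and capillary electrophoresis of fluorescent fragments. Gain or loss fitted against DMSO baseline.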

[7] = ATG_NF_kB_CIS: Attagene CIS-FACTORIAL HepG2 Assay for human Nuclear Factor Kappa B (NF-kB) (AID 2282991); conditions: HepG2 Attagene cis-factorial NF-kB reporter mRNA; actives raise or lower the signal
How it was run: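 Transient MRTU transfection of human HepG2 liver cells → 24 h chemical exposure → total RNA, oligo(dT) RT → PCR, 6-FAM primer extension, HpaI digest 2 h 37 C → CE fragment analysis. Bidirectional fitting, DMSO negative control.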

[8] = ATG_NRF2_ARE_CIS: Attagene CIS-FACTORIAL HepG2 Assay for human Nuclear Factor Erythroid 2 Related Factor 2 (NFR2) response to Antioxidant Response Elements (ARE) (AID 2282992); conditions: HepG2 Attagene ARE/NRF2 reporter, transcription factor activity; actives raise or lower the signal;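 for AC50: reporter mRNA level measured by RT-PCR and capillary electrophoresis fluorescence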
How it was run: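 Endogenous transcription factor activity in human liver HepG2 cells is tracked via a cis-element-driven reporter within a multiplexed set. mRNA induction is read by RT-PCR and capillary electrophoresis after 24 h, with DMSO as baseline.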

[9] = ATG_Oct_MLP_CIS: Attagene CIS-FACTORIAL HepG2 Assay for human Octamer-Binding Transcription Factor (Oct) (AID 2282993); conditions: HepG2 Attagene cis-factorial Oct reporter, mRNA; actives raise or lower the signal
How it was run: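 Read-out: reporter mRNA via RT-PCR plus capillary electrophoresis of 6-FAM-labelled fragments. Transiently transfected HepG2, 24 h exposure, endogenous TF activity on cis elements. Gain or loss of signal fitted relative to DMSO.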

[10] = biological target: Cellular tumor antigen p53 (Homo sapiens) (UniProt P04637); experiment: ATG_p53_CIS: Attagene CIS-FACTORIAL HepG2 Assay for human p53 Transcription Factor (AID 2282994); conditions: HepG2 p53 cis-element reporter, Attagene mRNA; actives raise or lower the signal
Cellular tumor antigen p53 (Homo sapiens), sequence (P04637 whole entry, looked up, the tested form may be a part): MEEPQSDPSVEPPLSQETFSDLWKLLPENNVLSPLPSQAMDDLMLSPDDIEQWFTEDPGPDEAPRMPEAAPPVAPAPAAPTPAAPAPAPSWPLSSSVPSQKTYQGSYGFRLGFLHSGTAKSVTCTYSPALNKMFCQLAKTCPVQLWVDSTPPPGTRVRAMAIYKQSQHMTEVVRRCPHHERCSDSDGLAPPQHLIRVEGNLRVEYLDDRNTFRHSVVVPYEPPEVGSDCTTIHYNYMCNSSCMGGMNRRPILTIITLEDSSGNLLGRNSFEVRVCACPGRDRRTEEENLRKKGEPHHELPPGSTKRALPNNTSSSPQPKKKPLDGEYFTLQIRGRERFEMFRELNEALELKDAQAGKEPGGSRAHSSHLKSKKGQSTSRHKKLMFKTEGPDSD
How it was run: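 Steps: transfect HepG2 with multiplexed cis reporter constructs; dose chemicals 24 h; extract RNA, reverse-transcribe, PCR-amplify reporter sequences; FAM-label, HpaI-digest, resolve fragments by CE. Activity fitted both directions relative to DMSO.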

[11] = BSK_3C_TissueFactor: BioMAP Diversity Plus: 3C Assay for Tissue Factor Biomarker Activity (AID 2282997); conditions: BioMAP 3C HUVEC, tissue factor biomarker readout; actives raise or lower the signal
How it was run: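 HUVEC, 3C system, 24 h post-dose; Tissue Factor by ELISA; bidirectional fit vs DMSO baseline.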

[12] = BSK_3C_uPAR: BioMAP Diversity Plus: 3C Assay for Urokinase-type plasminogen activator receptor (uPAR) Biomarker Activity (AID 2282998); conditions: BioMAP 3C HUVEC, uPAR biomarker ELISA; actives raise or lower the signal
How it was run: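 HUVEC primary cells; 24 h post-dose; uPAR by ELISA; gain or loss of signal fitted bidirectionally vs DMSO baseline.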

[13] = BSK_3C_VCAM1: BioMAP Diversity Plus: 3C Assay for Vascular cell adhesion molecule 1 (VCAM1) Biomarker Activity (AID 2282999); conditions: BioMAP 3C HUVEC, VCAM1 ELISA, cytokine-stimulated; actives raise or lower the signal
How it was run: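 Activity fitted in both directions relative to DMSO, with ELISA measurement of the surface marker on primary HUVEC (3C) at 24 h post-treatment; parallel SRB staining (0.1% SRB, TCA-fixed, 560 nm) flagged overt cytotoxicity.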

[14] = BSK_4H_Eotaxin3: BioMAP Diversity Plus: 4H Assay for Eotaxin 3 Biomarker Activity (AID 2283000); conditions: primary human endothelial cells (HUVEC); actives raise or lower the signal
How it was run: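 Readout is Eotaxin-3 (CCL26) level by ELISA in primary human umbilical vein endothelial cells harvested 24 h after chemical exposure; activity fitted in both directions against DMSO control.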

[15] = biological target: human Peroxisome Proliferator-activated Receptor alpha (PPARa), PPARA (gene 5465) (UniProt Q07869); experiment: ATG_PPARa_TRANS: Attagene TRANS-FACTORIAL HepG2 Assay for human Peroxisome Proliferator-activated Receptor alpha (PPARa) (AID 2283001; active = hit-call score of the fitted dose curve at least 0.9, where 1 is the maximum)
human Peroxisome Proliferator-activated Receptor alpha (PPARa), PPARA (gene 5465), sequence (Q07869 whole entry, looked up, the tested form may be a part): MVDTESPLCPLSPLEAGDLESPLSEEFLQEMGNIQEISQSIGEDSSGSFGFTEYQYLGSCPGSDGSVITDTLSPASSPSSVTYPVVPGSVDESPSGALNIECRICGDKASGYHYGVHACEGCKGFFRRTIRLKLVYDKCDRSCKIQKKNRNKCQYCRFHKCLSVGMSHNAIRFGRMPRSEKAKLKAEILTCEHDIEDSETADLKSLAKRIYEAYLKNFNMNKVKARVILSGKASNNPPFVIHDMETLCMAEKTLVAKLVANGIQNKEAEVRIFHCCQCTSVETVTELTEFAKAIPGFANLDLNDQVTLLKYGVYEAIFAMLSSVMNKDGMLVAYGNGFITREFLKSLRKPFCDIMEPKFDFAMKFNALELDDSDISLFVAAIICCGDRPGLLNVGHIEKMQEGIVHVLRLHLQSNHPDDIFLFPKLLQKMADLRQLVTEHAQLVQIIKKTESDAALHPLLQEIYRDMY
How it was run: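 Reporter transcripts quantified by RT-PCR plus capillary electrophoresis after 24 h treatment, fitted upward relative to DMSO. Cells: human HepG2 transiently carrying multiple GAL4-UAS reporter units driven by NR-Gal4 chimeras.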

[16] = biological target: Oxysterols receptor LXR-beta (Homo sapiens) (UniProt P55055); experiment: ATG_LXRb_TRANS: Attagene TRANS-FACTORIAL HepG2 Assay for human Liver X Receptor beta (LXRb) (AID 2282981; active = hit-call score of the fitted dose curve at least 0.9, where 1 is the maximum); conditions: HepG2 Attagene TRANS GAL4-LXRb reporter, mRNA
Oxysterols receptor LXR-beta (Homo sapiens), sequence (P55055 whole entry, looked up, the tested form may be a part): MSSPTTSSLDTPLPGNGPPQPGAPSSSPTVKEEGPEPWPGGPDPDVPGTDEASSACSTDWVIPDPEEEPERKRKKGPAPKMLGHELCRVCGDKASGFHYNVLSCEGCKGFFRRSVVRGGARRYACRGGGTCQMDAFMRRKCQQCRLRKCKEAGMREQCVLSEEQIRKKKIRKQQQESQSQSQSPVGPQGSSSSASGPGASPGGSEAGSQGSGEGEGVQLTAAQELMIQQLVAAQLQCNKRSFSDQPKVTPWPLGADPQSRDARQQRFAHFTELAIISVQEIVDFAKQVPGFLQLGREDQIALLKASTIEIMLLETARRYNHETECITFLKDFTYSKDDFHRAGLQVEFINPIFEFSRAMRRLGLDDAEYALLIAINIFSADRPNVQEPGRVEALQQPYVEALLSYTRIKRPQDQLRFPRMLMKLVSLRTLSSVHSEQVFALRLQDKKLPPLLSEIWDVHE
How it was run: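 After 24 h chemical treatment of transfected HepG2 cells carrying exogenous NR-Gal4 chimeras, reporter mRNA was quantified by fluorescent RT-PCR and capillary electrophoresis; activity taken as increase over DMSO controls.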

[17] = biological target: human Peroxisome Proliferator-activated Receptor delta (PPARd), PPARD (gene 5467) (UniProt Q03181); experiment: ATG_PPARd_TRANS: Attagene TRANS-FACTORIAL HepG2 Assay for human Peroxisome Proliferator-activated Receptor delta (PPARd) (AID 2283002; active = hit-call score of the fitted dose curve at least 0.9, where 1 is the maximum)
human Peroxisome Proliferator-activated Receptor delta (PPARd), PPARD (gene 5467), sequence (Q03181 whole entry, looked up, the tested form may be a part): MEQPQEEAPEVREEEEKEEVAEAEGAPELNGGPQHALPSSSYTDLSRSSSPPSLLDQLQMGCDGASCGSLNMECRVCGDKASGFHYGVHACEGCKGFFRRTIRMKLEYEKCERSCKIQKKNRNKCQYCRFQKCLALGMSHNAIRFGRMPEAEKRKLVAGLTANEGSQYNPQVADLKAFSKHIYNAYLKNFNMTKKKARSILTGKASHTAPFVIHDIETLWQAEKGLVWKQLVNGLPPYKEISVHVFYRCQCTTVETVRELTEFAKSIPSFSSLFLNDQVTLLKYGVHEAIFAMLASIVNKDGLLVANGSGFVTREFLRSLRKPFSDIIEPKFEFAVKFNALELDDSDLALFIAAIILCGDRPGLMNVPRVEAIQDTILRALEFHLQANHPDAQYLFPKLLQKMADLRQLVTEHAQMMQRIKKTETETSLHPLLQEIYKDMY
How it was run: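 Read-out is induced reporter mRNA, quantified by RT-PCR with fluorescent labelling and capillary electrophoresis after 24 h dosing. Cells are HepG2 transiently carrying multiple GAL4-UAS reporter units driven by exogenous NR-GAL4 chimeras; DMSO serves as baseline.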

[18] = ATG_M_06_TRANS: Attagene TRANS-FACTORIAL HepG2 Assay for M06 Transcription Factor (Internal Marker) (AID 2282983; active = hit-call score of the fitted dose curve at least 0.9, where 1 is the maximum); conditions: HepG2 Attagene TRANS M06 internal marker reporter
How it was run: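 Read-out: fluorescent reporter cDNA fragments resolved by capillary electrophoresis after RT-PCR and HpaI cut. Source cells were HepG2 carrying transfected multi-reporter GAL4 constructs, dosed 24 h. Increase over DMSO control analysed.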

[19] = biological target: Transcriptional activator Myb (Homo sapiens) (UniProt P10242); experiment: ATG_Myb_CIS: Attagene CIS-FACTORIAL HepG2 Assay for human Myeloblastosis (Myb) Proto-Oncogene Transcription Factor (AID 2282986); conditions: HepG2 Attagene CIS-FACTORIAL Myb reporter transcription; actives raise or lower the signal
Transcriptional activator Myb (Homo sapiens), sequence (P10242 whole entry, looked up): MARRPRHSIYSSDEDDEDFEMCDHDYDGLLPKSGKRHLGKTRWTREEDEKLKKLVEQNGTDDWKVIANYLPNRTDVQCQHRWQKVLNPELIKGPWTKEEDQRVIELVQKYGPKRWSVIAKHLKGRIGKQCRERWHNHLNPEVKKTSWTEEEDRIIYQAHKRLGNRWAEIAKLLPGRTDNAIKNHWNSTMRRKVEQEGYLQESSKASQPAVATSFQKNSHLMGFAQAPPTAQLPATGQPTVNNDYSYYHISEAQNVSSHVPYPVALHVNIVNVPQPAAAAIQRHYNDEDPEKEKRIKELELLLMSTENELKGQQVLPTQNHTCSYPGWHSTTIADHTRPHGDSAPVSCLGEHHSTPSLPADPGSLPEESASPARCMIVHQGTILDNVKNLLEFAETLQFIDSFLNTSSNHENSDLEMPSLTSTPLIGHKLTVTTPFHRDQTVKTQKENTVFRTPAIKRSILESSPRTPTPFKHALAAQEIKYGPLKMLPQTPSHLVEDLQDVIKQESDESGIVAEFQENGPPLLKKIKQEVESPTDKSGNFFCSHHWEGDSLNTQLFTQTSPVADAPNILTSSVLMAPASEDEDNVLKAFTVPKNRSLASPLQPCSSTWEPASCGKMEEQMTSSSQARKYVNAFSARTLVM
How it was run: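 Reporter transcript levels, quantified by fluorescent RT-PCR and capillary electrophoresis, serve as the read-out. Transfected HepG2 cells carrying cis-promoter reporter units are dosed for 24 hours, and curves are fitted bidirectionally against DMSO controls.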

Measured: AC50

O=P(OC(CCl)CCl)(OC(CCl)CCl)OC(CCl)CCl
inactive: [1] | [2] | [4] | [7] | [8] | [12] | [13] | [14] | [15]
active: [3] 32 µM | [5] 187 µM | [6] 143 µM | [9] 103 µM | [10] 39.3 µM | [11] 8.26 µM

CN(C)c1ccc(N=NS(=O)(=O)O)cc1
inactive: [1] | [16] | [4] | [5] | [6] | [10] | [12] | [17]
active: [8] 54 µM | [9] 130 µM | [11] 5.79 µM | [13] 6.47 µM

CCCCCCc1ccc(O)cc1O
inactive: [1] | [18] | [3] | [4] | [5] | [6] | [10] | [15]
active: [8] 24.3 µM | [9] 50.9 µM | [11] 33.8 µM | [12] 31.8 µM | [13] 34.3 µM | [14] 32.2 µM

Nc1nc2ncc(CNc3ccc(C(=O)N[C@@H](CCC(=O)O)C(=O)O)cc3)nc2c(=O)[nH]1
inactive: [1] | [16] | [19] | [4] | [5] | [7] | [8] | [9] | [10] | [11] | [12] | [13] | [14]

CCN(C(=O)c1cc(C)cc(OC[C@H](C)Nc2ccncc2)c1)C(C)C
active: [1] 486 nM | [8] 8.92 µM
inactive: [18] | [2] | [3] | [4] | [5] | [6] | [7] | [9] | [10] | [11] | [12] | [13]

CC(=O)OCCC(C)C
inactive: [16] | [18] | [3] | [19] | [4] | [5] | [8] | [9] | [10] | [11] | [12] | [13] | [14] | [15]

O=C(O)c1cccc(N(Cc2cccnc2)c2ccc(OC(F)F)c(OC(F)F)c2)c1
active: [7] 27.7 µM | [10] 35.7 µM | [11] 14.7 µM
inactive: [1] | [2] | [19] | [4] | [5] | [8] | [9] | [12] | [13] | [15] | [17]

O=c1[nH]c2ccc(S(=O)CCN3CCC(Cc4ccc(F)cc4)CC3)cc2o1 (configuration not stated)
inactive: [16] | [18] | [3] | [19] | [4] | [10] | [11] | [12] | [13] | [14] | [15] | [17]
active: [5] 100 µM | [7] 76.2 µM | [8] 39.4 µM | [9] 64.9 µM
